Measured values taken from a collection of fitness landscapes (doi:10.1038/s41467-024-54723-y).
Whole data set: some 18,000 sequences, median “TetR repression strength (sort-seq, GFP reporter)” near 0.23, cut for the highest 2% near 0.68. Only a selection was taken, and the highest values are over-represented in it overall.

What follows are sequences tested against TetR (class B, Tn10) (UniProt P04483) (assay: TetR repression strength (sort-seq, GFP reporter) (relative to tetO2 = 1); higher = stronger repression). Conditions: E. coli.
Chain of TetR (class B, Tn10) (P04483 whole entry): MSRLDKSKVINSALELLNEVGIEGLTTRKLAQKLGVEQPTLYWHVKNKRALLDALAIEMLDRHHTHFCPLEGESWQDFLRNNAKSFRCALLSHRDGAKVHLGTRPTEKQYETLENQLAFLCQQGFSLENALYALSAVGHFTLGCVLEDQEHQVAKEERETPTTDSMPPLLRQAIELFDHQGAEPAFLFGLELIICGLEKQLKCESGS
How it was run: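 Three independent transformations of E. coli SIG10-MAX were made with a low-copy plasmid library randomizing eight operator positions between a constitutive promoter and sfGFP, with constitutive TetR. Following 5 h at 37 °C in LB plus 50 µg/mL chloramphenicol, 10^6 cells went through FACS into 13 fluorescence bins, and each bin was sequenced by Illumina. Repression strength was defined as the top bin index plus one minus the read-weighted mean bin, divided by the unaltered operator's value. Averages included only members reaching ≥30 reads in all replicates with a CV ≤0.5.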

| Sequence | TetR repression strength |
| --- | --- |
| TCCCTGTCAGTCGGGGAGA | 0.154 |
| TCCCGAACAGTAACGGAGA | 0.571 |
| TCCCTATCAGTAACAGAGA | 0.539 |
| TCCCTACAAGTGGAAGAGA | 1.21 |
| TCCCTGTTAGTGGGGGAGA | 0.737 |
| TCCCGCAGAGTTAGAGAGA | 0.5 |
| TCCCATCAAGTTAATGAGA | 0.0658 |
| TCCCTATCAGTGCCTGAGA | 0.467 |
| TCCCTGCCAGTATAGGAGA | 0.308 |
| TCCCCCCTAGTTGTGGAGA | 0.213 |
| TCCCGATGAGTGTGGGAGA | 0.221 |
| TCCCGGCAAGTGCTTGAGA | 0.155 |
| TCCCGATAAGTGATAGAGA | 0.733 |
| TCCCAGCTAGTGAGTGAGA | 0.716 |
| TCCCACCAAGTCAATGAGA | 0.943 |
| TCCCGCGGAGTGTAAGAGA | 0.256 |
| TCCCTTAGAGTCCTGGAGA | 0.0777 |
| TCCCTATCAGTCATCGAGA | 0.747 |
| TCCCTACCAGTGGAAGAGA | 1.24 |
| TCCCTATCAGTCCGAGAGA | 0.324 |
| TCCCGTAGAGTCGATGAGA | 0.715 |
| TCCCAGTTAGTTGAGGAGA | 0.231 |
| TCCCTCATAGTGCTCGAGA | 0.581 |
| TCCCGTGCAGTAAACGAGA | 0.326 |
| TCCCGCGAAGTCAGAGAGA | 0.382 |
| TCCCCGTCAGTGCGCGAGA | 0.229 |

| Sequence | TetR repression strength |
| --- | --- |
| TCCCGTTTAGTATTTGAGA | 0.713 |
| TCCCTCAGAGTGCTGGAGA | 0.475 |
| TCCCAGGCAGTAGGCGAGA | 0.205 |
| TCCCATTGAGTTGCTGAGA | 0.153 |
| TCCCGGCCAGTGGAGGAGA | 0.19 |
| TCCCTGGGAGTTGGGGAGA | 0.211 |
| TCCCATGGAGTGATAGAGA | 0.548 |
| TCCCGTTAAGTCTTGGAGA | 0.302 |
| TCCCTATCAGTTTTCGAGA | 0.523 |
| TCCCGCGTAGTGGTTGAGA | 0.826 |
| TCCCCGATAGTCGACGAGA | 0.0424 |
| TCCCGTCTAGTTTGCGAGA | 0.277 |
| TCCCTGACAGTCGGTGAGA | 0.106 |
| TCCCCCGGAGTGGGCGAGA | 0.111 |
| TCCCTACTAGTACGGGAGA | 0.394 |
| TCCCAGCTAGTTTCTGAGA | 0.207 |
| TCCCATTAAGTGAACGAGA | 0.253 |
| TCCCTCATAGTATGTGAGA | 0.257 |
| TCCCTCTCAGTTCGTGAGA | 0.181 |
| TCCCTACCAGTGATAGAGA | 0.94 |
| TCCCAGCGAGTTAGAGAGA | 0.815 |
| TCCCTATCAGTGAAAGAGA | 0.784 |
| TCCCGTGGAGTGGCCGAGA | 0.159 |
| TCCCGTCAAGTAGCCGAGA | 1.02 |
| TCCCGCTCAGTTATAGAGA | 0.764 |
| TCCCTATCAGTGGGTGAGA | 0.554 |

| Sequence | TetR repression strength |
| --- | --- |
| TCCCTTCAAGTGCCGGAGA | 1.13 |
| TCCCCACGAGTAGTCGAGA | 0 |
| TCCCTAACAGTGGAAGAGA | 0.299 |
| TCCCACGCAGTGGGGGAGA | 0.188 |
| TCCCTGATAGTTGGCGAGA | 0.317 |
| TCCCTAACAGTTACAGAGA | 0.203 |
| TCCCAATCAGTTTAAGAGA | 0.368 |
| TCCCCTTGAGTATGCGAGA | 1.05 |
| TCCCGTGGAGTAGCAGAGA | 0.169 |
| TCCCGTGCAGTCGTCGAGA | 0.216 |
| TCCCAAACAGTTTGTGAGA | 0.0981 |
| TCCCGAGCAGTGAAAGAGA | 0.755 |
| TCCCGGGAAGTTACGGAGA | 0.707 |
| TCCCCATTAGTACGTGAGA | 0.214 |
| TCCCACTGAGTGCCTGAGA | 0.139 |
| TCCCATAAAGTTCATGAGA | 0.36 |
| TCCCTGTCAGTGAGCGAGA | 0.341 |
| TCCCCTATAGTGGTAGAGA | 0.84 |
| TCCCGGTAAGTGATGGAGA | 0.338 |
| TCCCGCCAAGTCCCTGAGA | 0.389 |
| TCCCTCCTAGTCTCCGAGA | 0.394 |
| TCCCTCGGAGTTGGTGAGA | 0.237 |
| TCCCTTACAGTCCACGAGA | 0.808 |
| TCCCGTATAGTCTGGGAGA | 0.198 |
| TCCCAAGCAGTGATAGAGA | 0.505 |
| TCCCGGGGAGTTACGGAGA | 0.447 |

| Sequence | TetR repression strength |
| --- | --- |
| TCCCCGACAGTGACTGAGA | 0.207 |
| TCCCGTCAAGTGGTTGAGA | 0.152 |
| TCCCCTGTAGTAGGGGAGA | 0.261 |
| TCCCTGGAAGTGCAAGAGA | 0.431 |
| TCCCACAAAGTGGCGGAGA | 0.306 |
| TCCCGGGCAGTCGTGGAGA | 0.285 |
| TCCCGTAAAGTGTTAGAGA | 0.696 |
| TCCCCCTCAGTTTGCGAGA | 0.518 |
| TCCCTGCAAGTCTAGGAGA | 0.171 |
| TCCCCGTGAGTCGATGAGA | 0.313 |
| TCCCGGTCAGTCTGCGAGA | 0.194 |
| TCCCATCCAGTGCTTGAGA | 0.267 |
| TCCCTGAAAGTCACGGAGA | 0.337 |
| TCCCCATAAGTCCTTGAGA | 0.415 |
| TCCCGAGAAGTGCAGGAGA | 0.173 |
| TCCCTGTAAGTTGATGAGA | 0.236 |
| TCCCGCTGAGTTAGGGAGA | 0.929 |
| TCCCTATCAGTGCCAGAGA | 0.743 |
| TCCCTATCAGTGACCGAGA | 0.944 |
| TCCCCTTAAGTACAGGAGA | 0.72 |
| TCCCCGTGAGTGCATGAGA | 0.122 |
| TCCCTCATAGTGGGTGAGA | 0.0921 |
| TCCCAAGTAGTGGGGGAGA | 0.133 |
| TCCCTAGTAGTAAGCGAGA | 0.136 |
| TCCCTCGTAGTGGGTGAGA | 0.815 |
| TCCCCAATAGTAGATGAGA | 0.672 |

| Sequence | TetR repression strength |
| --- | --- |
| TCCCAAGGAGTAGGAGAGA | 0.119 |
| TCCCTGTGAGTTGGTGAGA | 0.656 |
| TCCCCCCAAGTCGGCGAGA | 0.00669 |
| TCCCTTACAGTAGCGGAGA | 0.0543 |
| TCCCTGGCAGTCGGGGAGA | 0.473 |
| TCCCTAGTAGTTAGGGAGA | 0.192 |
| TCCCGGTGAGTGCGAGAGA | 0.189 |
| TCCCTATCAGTCCCAGAGA | 1.18 |
| TCCCGTGCAGTGGGAGAGA | 0.177 |
| TCCCGCTAAGTAAGTGAGA | 0.00864 |
| TCCCGTTTAGTAGTTGAGA | 0.028 |
| TCCCGTGCAGTTGCAGAGA | 0.376 |
| TCCCGGAGAGTATAAGAGA | 0.289 |
| TCCCAGAAAGTGGCGGAGA | 0.316 |
| TCCCCCGTAGTGGGAGAGA | 0.312 |
| TCCCTCCCAGTGGAAGAGA | 0.491 |
| TCCCCGCAAGTACACGAGA | 0.292 |
| TCCCTCTTAGTTTGCGAGA | 0.796 |
| TCCCGCTAAGTGATAGAGA | 0.69 |
| TCCCCTAGAGTTGAGGAGA | 0.239 |
| TCCCTATCAGTGTGAGAGA | 0.919 |
| TCCCATGAAGTGTGTGAGA | 0.127 |
| TCCCTAGTAGTAGTGGAGA | 0.159 |
| TCCCGGGGAGTGTTAGAGA | 0.247 |
| TCCCTATCAGTACCTGAGA | 0.867 |
| TCCCAACGAGTCAACGAGA | 0.366 |

| Sequence | TetR repression strength |
| --- | --- |
| TCCCTTCCAGTTCACGAGA | 0.325 |
| TCCCCGGTAGTTTGAGAGA | 0.302 |
| TCCCGAGGAGTAAGTGAGA | 0.204 |
| TCCCCGTTAGTTTTAGAGA | 0.25 |
| TCCCGATCAGTGATGGAGA | 0.482 |
| TCCCTTGAAGTGGGTGAGA | 0.165 |
| TCCCTGTCAGTGTCGGAGA | 0.388 |
| TCCCAGTCAGTTTGCGAGA | 0.167 |
| TCCCTCTCAGTCAGAGAGA | 0.423 |
| TCCCACGGAGTGGTGGAGA | 0.11 |
| TCCCGTGTAGTTGGAGAGA | 0.191 |
| TCCCTTATAGTCTCGGAGA | 0.214 |
| TCCCTGTCAGTGATTGAGA | 0.592 |
| TCCCGAGTAGTGAGGGAGA | 0.242 |
| TCCCAATAAGTGAAAGAGA | 0.688 |
| TCCCGTGTAGTTGTTGAGA | 0.0138 |
| TCCCTACCAGTCGGAGAGA | 0.278 |
| TCCCTAGTAGTGCAAGAGA | 0.538 |
| TCCCTTGGAGTTAGGGAGA | 0.2 |
| TCCCGCGAAGTGAGCGAGA | 0.248 |
| TCCCTCGAAGTGCGGGAGA | 0.25 |
| TCCCCGAGAGTGTTGGAGA | 0.156 |
| TCCCAATCAGTGAATGAGA | 0.603 |
| TCCCTGTAAGTTATAGAGA | 0.375 |
| TCCCGGCGAGTGGGGGAGA | 0.193 |
| TCCCTAAGAGTGGGCGAGA | 0.157 |

| Sequence | TetR repression strength |
| --- | --- |
| TCCCGTTCAGTGACAGAGA | 0.504 |
| TCCCTGTTAGTGCGGGAGA | 0.226 |
| TCCCAGCAAGTATGGGAGA | 0.71 |
| TCCCTCATAGTATTGGAGA | 0.22 |
| TCCCTGTGAGTCTCAGAGA | 0.365 |
| TCCCGCTGAGTGTCAGAGA | 1.09 |
| TCCCGTGCAGTCATTGAGA | 0.276 |
| TCCCGCCGAGTAGGCGAGA | 0.34 |
| TCCCGGTAAGTATTCGAGA | 0.175 |
| TCCCGTTGAGTATTTGAGA | 0.329 |
| TCCCAGAGAGTGGAAGAGA | 0.148 |
| TCCCCTCGAGTCTGAGAGA | 0.89 |
| TCCCTATCAGTTATTGAGA | 0.504 |
| TCCCTAAGAGTAAACGAGA | 0.446 |
| TCCCTAGGAGTAGGAGAGA | 0.268 |
| TCCCGACGAGTAGTGGAGA | 0.171 |
| TCCCGTTTAGTGTTTGAGA | 0.0592 |
| TCCCGTTCAGTGCTCGAGA | 0.442 |
| TCCCCTGTAGTGTGCGAGA | 0.297 |
| TCCCTGCTAGTGGTGGAGA | 0.404 |
| TCCCGAACAGTGTGTGAGA | 0.161 |
| TCCCAAGCAGTGACAGAGA | 0.432 |
| TCCCGGTCAGTGATCGAGA | 0.684 |
| TCCCGAGTAGTGTGTGAGA | 0.28 |
| TCCCGTTAAGTTCCTGAGA | 0.721 |
| TCCCACTAAGTTATAGAGA | 0.672 |

| Sequence | TetR repression strength |
| --- | --- |
| TCCCTCTCAGTTATCGAGA | 0.603 |
| TCCCACTTAGTAAGTGAGA | 0.141 |
| TCCCCTCTAGTAGGTGAGA | 0.12 |
| TCCCAGAGAGTAGCAGAGA | 0.294 |
| TCCCGTTCAGTGATCGAGA | 0.724 |
| TCCCGATCAGTTAGGGAGA | 0.313 |
| TCCCGTTAAGTTGCTGAGA | 0.517 |
| TCCCCATAAGTGATAGAGA | 0.522 |
| TCCCCGGGAGTTATGGAGA | 0.274 |
| TCCCTGTCAGTATAGGAGA | 0.0605 |
| TCCCTTGCAGTGACCGAGA | 0.315 |
| TCCCTCTGAGTCGAAGAGA | 0.0537 |
| TCCCCTTTAGTGCCTGAGA | 0.523 |
| TCCCATCTAGTATCTGAGA | 0.199 |
| TCCCAAGGAGTGGGCGAGA | 0.231 |
| TCCCATTGAGTCCTAGAGA | 0.304 |
| TCCCTATCAGTGCTCGAGA | 0.993 |
| TCCCAGCTAGTGACCGAGA | 0.694 |
| TCCCGAGAAGTGCCAGAGA | 0.312 |
| TCCCAACTAGTCGTCGAGA | 0.214 |
| TCCCGTAAAGTTCCGGAGA | 0.38 |
| TCCCATGTAGTGTGGGAGA | 0.203 |
